# In PubChem BioAssay (NCI):
# About 83,000 compounds went through this panel and 20% of them were active in at least one assay; those are over-represented in the sample as a whole.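 Single-dose data. Exposure time 48 hours. Values below 10 considered active.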 Values without a mark were called inactive. Calls of active or inactive are those of the source.
# Tests used:
# Test in all cases: NCI-60 one-dose screen, 48 h (100 = growth as untreated, 0 = no growth, -100 = all killed)
# Details in all cases: 10 µM unless noted
# HCT-15 colon = test system: HCT-15 colon
# HT29 colon = test system: HT29 colon
# SNB-75 CNS = test system: SNB-75 CNS
# SNB-19 CNS = test system: SNB-19 CNS
# U251 CNS = test system: U251 CNS
# PC-3 prostate = test system: PC-3 prostate
# SK-MEL-5 melanoma = test system: SK-MEL-5 melanoma
# UACC-62 melanoma = test system: UACC-62 melanoma
# LOX IMVI melanoma = test system: LOX IMVI melanoma
# SK-MEL-28 melanoma = test system: SK-MEL-28 melanoma
SMILES,growth (HCT-15 colon),growth (HT29 colon),growth (SNB-75 CNS),growth (SNB-19 CNS) [%],growth (U251 CNS),growth (PC-3 prostate),growth (SK-MEL-5 melanoma),growth (UACC-62 melanoma),growth (LOX IMVI melanoma),growth (SK-MEL-28 melanoma)
CC(=O)N1N=C(c2ccc(C(F)(F)F)cc2)CC1c1ccc2c(c1)OCO2 (stereo not given),81.1%,47.4%,90%,91,94.6%,73.9%,95%,65%,81.4%,95.4%
O=C1C=CC(=O)N1c1ccccc1N1C(=O)C=CC1=O,99.6%,99.2%,91.7%,91,108%,97.5%,106%,87.4%,97.2%,114%
COc1cccc(/C=N\NC(=O)c2ccncc2)c1O,23.9%,67.6%,57.1%,52.6,31.6%,47.1%,58.8%,41.2%,15.2%,69.6%
COc1cnc2c(c1)C(=O)c1c-2n(CCCNC(C)C)c(=O)c2cc(F)ccc12,-5.08% (active),0.147% (active),-22.5% (active),11,-32.8% (active),-5.02% (active),-98.5% (active),-44.2% (active),-68% (active),-11.1% (active)
CCOC(=O)CCC(=O)O[C@H]1[C@H](O[C@@H]2[C@@H](C)[C@H](O[C@H]3C[C@@](C)(OC)[C@@H](O)[C@H](C)O3)[C@@H](C)C(=O)O[C@H](CC)[C@@](C)(O)[C@H](O)[C@@H](C)C(=O)[C@H](C)C[C@@]2(C)O)O[C@H](C)C[C@@H]1N(C)C,98.1%,102%,91.5%,112,101%,92.6%,104%,102%,102%,117%
COc1cccc(N2CCN(c3cccc(C)n3)CC2)c1,105%,94.9%,133%,113,97.7%,99.6%,92.4%,95.1%,103%,111%
O=C(O)CCNS(=O)(=O)c1ccc(-c2ccccc2)cc1,99.2%,110%,90.6%,102,94.5%,89.6%,97.9%,96.7%,92.1%,94.3%
CN(C)CCCNc1nn2c(=O)c3ccccc3nc2c2ccccc12,55.3%,32.6%,51.2%,69.7,57.2%,62.1%,52.6%,67.3%,33.8%,93.2%
COc1ccc(CNC(=O)c2c(C)n([O-])c3ccccc3[n+]2=O)cc1,103%,102%,79.9%,97.7,97.3%,86.3%,76.6%,96.8%,96.8%,104%
Cc1csc(C#Cc2cncc(O)c2)n1,112%,110%,139%,112,107%,106%,82.6%,98.7%,116%,111%
O=C(NCCNC(=O)Oc1cccc2ccccc12)Oc1cccc2ccccc12,99.6%,108%,89.5%,94.5,116%,78.5%,85.9%,91.1%,81.9%,128%
C[C@]12CCC(=O)C=C1CCC1C2[C@@H](O)C[C@@]2(C)C1CC[C@]2(O)C(=O)COC(=O)CCC(=O)O (stereo not given in full),112%,107%,123%,104,105%,93.2%,98.6%,106%,98.5%,108%
COc1ccc(C2=NN(C(C)=O)C(c3c(C)nn(-c4ccccc4)c3N3CCOCC3)C2)cc1 (stereo not given),103%,101%,74.4%,85.8,89.3%,79.7%,97.6%,87.8%,97.8%,108%
